Compound activity as filed in PubChem.
GSH fluor: GSH bead compound fluorescence profile; GSH beads flow cytometry, compound fluorescence 488/530 nm; hits give high values; actives 0.25% (n = 190,000); fluorescence (KMESF) at 10 µM; AID 1776; in the data active = fluorescence above about 89;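 note: glutathione beads carrying GST-tagged Bcl family fusion proteins plus one bare bead set; values are compound well signal with DMSO vehicle wells as background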
RGS4-Gao reg: modulates binding of RGS4 to human Galphao | P09471 | Multiplexed bead flow cytometry; actives lie on both sides | binding response (% of control), % at 10 µM | actives 0.33% (n = 220,000) | AID 1415; in the data active = binding response below about 49% or above about 150%; inactive = in between;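 note: fluorescent Galphao activated with aluminum fluoride binding bead-coupled RGS4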
Target sequence (P09471 whole entry, looked up): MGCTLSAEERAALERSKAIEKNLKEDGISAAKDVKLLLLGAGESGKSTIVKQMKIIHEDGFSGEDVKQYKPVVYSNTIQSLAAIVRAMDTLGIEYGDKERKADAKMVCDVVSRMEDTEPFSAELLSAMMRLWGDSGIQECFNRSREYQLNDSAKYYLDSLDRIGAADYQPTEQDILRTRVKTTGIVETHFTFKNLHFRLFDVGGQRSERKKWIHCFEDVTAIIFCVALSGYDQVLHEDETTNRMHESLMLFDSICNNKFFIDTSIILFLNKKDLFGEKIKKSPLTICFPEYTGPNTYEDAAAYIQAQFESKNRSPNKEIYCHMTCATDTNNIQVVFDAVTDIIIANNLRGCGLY
RGS16-Gao HTS: RGS16-Galphao interaction regulator (human); O15492+P09471; bead-based flow cytometry RGS16-Galphao binding, fluorescence; actives lie on both sides; binding response (% of control), % at 10 µM; actives 0.38% (n = 220,000); call rule not given here;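 note: Galphao activated by GDP with aluminum fluoride before binding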
Target sequence (O15492 whole entry, looked up): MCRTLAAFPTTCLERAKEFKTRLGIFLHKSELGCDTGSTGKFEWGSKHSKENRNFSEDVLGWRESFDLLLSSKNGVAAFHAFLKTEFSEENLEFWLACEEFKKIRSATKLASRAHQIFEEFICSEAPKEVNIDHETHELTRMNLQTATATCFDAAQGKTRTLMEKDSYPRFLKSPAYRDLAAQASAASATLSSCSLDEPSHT
Target sequence (P09471 whole entry, looked up): as the sequence (P09471 whole entry, looked up) above
RGS8-Gao: modulates binding of RGS8 to human Galphao; P09471; multiplexed bead flow cytometry; actives lie on both sides; response (percent of control binding), % at 10 µM; actives 0.34% (n = 220,000); in the data active = response below about 60% or above about 140%; inactive = in between;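 note: Galphao activated as the GDP aluminium fluoride complex binding bead-coupled RGS8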
RGS7-Gao: regulators of human RGS7-Galphao interaction; P09471; Multiplexed bead flow cytometry, RGS7-Galphao binding; actives lie on both sides; binding response (% of control), % at 10 µM; actives 0.35% (n = 220,000); AID 1439; in the data active = binding response below about 49% or above about 150%; inconclusive = no clear call, values can overlap the other calls; inactive = in between;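 note: fluorescent Galphao held in activated GDP-AlF4 state binding bead-coupled RGS7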
Avidin bead fluor: avidin bead compound fluorescence profile; Avidin beads, compound fluorescence 488/530 nm, flow cytometry; hits give high values; fluorescence (KMESF) at 10 µM; actives 0.38% (n = 220,000); AID 1775; in the data active = fluorescence above about 47
Numbers without * were called inactive; ? = inconclusive; · = not tested or not shown. Shown are actives, neighbours in structure and some others; about 1.2% of the full set was active somewhere.

SMILES | GSH fluor | RGS4-Gao reg | RGS16-Gao HTS | RGS8-Gao | RGS7-Gao | Avidin bead fluor
O=C(Nc1ccc2ccccc2c1)c1onc2c1CCCC2 | 9 | 119 | 111 | 100 | 126 | 57*
CC(=O)N1CCC(N(C(=O)Nc2ccc(C)c(C)c2)C2CCCC2)CC1 | 18 | 103 | 106 | 101 | 105 | 47*
O=C(O)C1C2CCC(C2)C1C(=O)NCc1ccco1 (stereo not drawn) | 5 | 95 | 97 | 96 | 91 | 8
C=CCN1C(=O)S/C(=C/c2ccsc2)C1=O | 108* | 105 | 73 | 92 | 106 | 4
Cc1ccc(NC(=O)CN(C)C(=O)c2ccc(S(=O)(=O)N(C)c3ccccc3)cc2)cc1 | 9 | 112 | 116 | 112 | 111 | 23
Cc1nnc(N(Cc2ccco2)C(=O)c2ccc(C#N)cc2)s1 | 110* | 99 | 96 | 101 | 99 | 7
CCOc1ccc2nc(NCCNC(=O)C(C)C)c(C)cc2c1 | 24 | 103 | 105 | 99 | 111 | 61*
O=[N+]([O-])c1cccc(/C=N/NS(=O)(=O)c2ccccc2)c1 | 14 | 104 | 104 | 102 | 104 | 7
CC1CCN(S(=O)(=O)c2ccc3c(c2)oc(=O)n3CC(=O)N2c3ccccc3CC2C)CC1 (stereo not drawn) | 21 | 93 | 144 | 107 | 91 | 56*
O=C(O)C1CCCCC1C(=O)Nc1cc(C(F)(F)F)ccc1Cl (stereo not drawn) | 13 | 111 | 114 | 104 | 100 | 11
Cn1c2ccccc2c2c(C(=O)N3CCN(c4ccccn4)CC3)cn(C3CCCC3)c(=O)c21 | 13 | 103 | 107 | 102 | 103 | 9
CC(C)CNC(=O)c1ccccc1NC(=O)c1ccc(CN2CCOCC2)cc1 | 19 | 97 | 102 | 102 | 102 | 48*
CC(=O)Nc1ccc2c(c1)OCCOCCOc1cc(NC(C)=O)ccc1OCCO2 | · | 102 | 102 | 101 | ? | 9
COc1ccc(Nc2nc(N)c([N+](=O)[O-])c(NCc3ccccc3)n2)cc1 | · | 128 | 120 | 101 | ? | 56*
O=C(CCCN1C(=O)c2ccccc2C1=O)NC1=NCCS1 | 259* | 100 | 96 | 104 | 98 | 8
CCc1cccc(CC)c1NC(=O)COC(=O)c1cccc(S(=O)(=O)N2CCc3ccccc3C2)c1 | 17 | 101 | 102 | 101 | 98 | 3
Cc1nc(SCC2(C)CC2(Cl)Cl)n[nH]1 (stereo not drawn) | 9 | 95 | 96 | 97 | 86 | 5
CC(=O)N1CCC2(CC1)C(C#N)=C(N)OC1=C2C(=O)CC(C)(C)C1 | 12 | 103 | 103 | 99 | 109 | 51*
COc1ccc(OC)c(-c2c3cc(O)c(=O)cc-3oc3cc(O)c(O)cc23)c1 | 274* | 39* | 17* | 36* | 4.7* | -3
Cc1cccn2c(=O)c3cc(S(=O)(=O)c4ccccc4)c(=N)n(CC4CCCO4)c3nc12 (stereo not drawn) | · | 99 | 102 | 100 | ? | 8
CC1=C(C(=O)OCc2ccccc2)C(c2ccsc2)C(C#N)=C(N)O1 (stereo not drawn) | 23 | 90 | 48 | 80 | 94 | 5
Cc1ccc(C)c(NS(=O)(=O)c2cc(C(=O)Nc3ccccc3-c3ccccc3)ccc2Cl)c1 | 8 | 97 | 98 | 99 | 100 | 10
CCOc1ccc(NC(=O)CC)cc1 | 21 | 106 | 107 | 105 | ? | 10
CCCOc1ccc(N2CC(C(=O)NCCc3ccc(OC)c(OC)c3)CC2=O)cc1 (stereo not drawn) | 20 | 99 | 98 | 96 | 98 | 7
Cc1ccc(NC2=C(NCCO)C(=O)c3ccccc3C2=O)cc1 | 11 | 118 | 102 | 100 | 116 | 49*
SMILES | GSH fluor | RGS4-Gao reg | RGS16-Gao HTS | RGS8-Gao | RGS7-Gao | Avidin bead fluor
CCCCCC(=O)N/N=C(\C)c1ccc(NC(=O)c2ccco2)cc1 | 38 | 112 | 113 | 107 | 110 | 17
Cc1cccc(OCC2CCCN(Cc3nc(C4CC4)no3)C2)c1 (stereo not drawn) | 7 | 99 | 98 | 98 | 104 | 8
Cc1c(NC(=O)CC2NC(=O)NC2=O)c(=O)n(-c2ccccc2)n1C (stereo not drawn) | 10 | 97 | 76 | 91 | 98 | 17
O=C(CSc1nc(Cc2ccccc2)nc2ccccc12)c1ccc2c(c1)OCCO2 | 46 | 98 | 96 | 99 | 102 | 9
CC(C)c1ccc(NC(=O)COC(=O)C2=COCCO2)cc1 | 19 | 112 | 187 | 121 | 108 | 6
CCOc1ccc(S(=O)(=O)NC(C)(C)C)cc1-c1nc2c(C(C)(C)C)nn(C)c2c(=O)[nH]1 | 18 | 103 | 100 | 98 | 101 | 7
COCCNC(=O)C1(C)Oc2ccccc2NC1=O (stereo not drawn) | 260* | 102 | 101 | 104 | 98 | 7
CC(C)(C)SCCNS(=O)(=O)c1ccc2ccccc2c1 | 31 | 101 | 104 | 100 | 99 | 9
Cc1ccccc1N/C(SCc1ccc(Cl)cc1)=C(/C#N)C(=O)NCc1ccco1 | 24 | 107 | 104 | 100 | 140 | 115*
CC12CCC(C(=O)N3CCCCC3)([C@H](Br)C1=O)C2(C)C (stereo partly drawn) | · | 101 | 107 | 106 | ? | ·
CCN(CC)CCn1c(=N)n(CC(O)COc2ccccc2)c2ccccc21 (stereo not drawn) | · | 113 | 87 | 91 | ? | 51*
O=C(CCCn1c(=O)c2ccccc2n(Cc2ccccc2)c1=O)NCc1ccco1 | 10 | 127 | 136 | 109 | 122 | 60*
CC(C)(C)c1ccc(C(=O)CC(=O)c2cc(Cl)ccc2O)cc1 | 245* | 107 | 110 | 101 | 103 | 8
COc1ccc(C(=O)OC(C)CN2CCOCC2)cc1OC (stereo not drawn) | 6 | 103 | 105 | 101 | 102 | 6
CCOC(=O)Cn1nc(-c2ccc(F)cc2)oc1=O | 55 | 101 | 102 | 103 | 99 | 14
CC(C)N(C)NC(=S)Nc1ccccc1 | 332* | 93 | 85 | 96 | 94 | 7
CCCN(CCC)S(=O)(=O)c1ccc(C(=O)Nc2cc3oc4ccccc4c3cc2OC)cc1 | 10 | 102 | 111 | 103 | 99 | 3
CN1CCN(c2ccc(Cl)cc2NC(=O)C2COc3ccccc3O2)CC1 (stereo not drawn) | 264* | 96 | 111 | 102 | 97 | 7
O=C(Nc1ccccc1O)c1c(O)c2c([nH]c1=O)CCCC2 | 25 | 97 | 102 | 102 | 98 | 10
N#Cc1ccc(Cl)cc1NC(=O)COC(=O)c1ccc2c(c1)OCCO2 | 16 | 102 | 104 | 103 | 115 | 66*
Cc1sc2ncnc(Nc3ccccc3)c2c1C | 13 | 108 | 106 | 99 | 138 | 92*
N#Cc1cc(-c2ccc(Cl)cc2)cnc1Sc1ccccc1 | 24 | 21* | 1.3* | 12* | 15* | -2
Cc1cccc(C)c1NS(=O)(=O)c1ccc(OCCNS(C)(=O)=O)cc1 | 15 | 84 | 83 | 89 | 84 | 7
Clc1cccc(-c2cc3nc4c(c(N5CCN(c6cnccn6)CC5)n3n2)CCCC4)c1 | 104* | 67 | 104 | 77 | 74 | 3
Cc1ccccc1CS(=O)(=O)c1nnc([C@H](Cc2ccccc2)NC(=O)OC(C)(C)C)o1 | 6 | 116 | 92 | 94 | 132 | 48*
